# Test results reported in the supplement of paper PMC11732987, “Enantioselective OTUD7B fragment discovery through chemoproteomics screening and high-throughput optimisation” (Communications Chemistry, 2025).
# Values without a mark were called inactive.
# Legend:
# Assay in all cases: log2 ratio of Biotin-Ahx-Ub-VS probe labelling (fragment/DMSO); higher = less target engagement (more negative = stronger competition), active = hit call of the paper (q ≤ 0.05, log2 ratio ≤ -1)
# Conditions in all cases: compound concentration: 200 uM; treatment time: 3 h
# OTUD6B = target: T1, OTUD6B (UniProt Q8N6M0)
# T1 sequence (whole entry): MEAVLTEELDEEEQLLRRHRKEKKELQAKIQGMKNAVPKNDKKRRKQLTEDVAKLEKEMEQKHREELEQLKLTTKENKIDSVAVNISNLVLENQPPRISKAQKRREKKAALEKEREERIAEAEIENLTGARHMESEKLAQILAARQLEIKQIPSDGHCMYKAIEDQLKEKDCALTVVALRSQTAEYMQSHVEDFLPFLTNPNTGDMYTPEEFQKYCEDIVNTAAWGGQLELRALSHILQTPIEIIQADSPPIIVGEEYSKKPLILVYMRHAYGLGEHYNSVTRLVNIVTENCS
# Procedure, shortened: (§1)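 Fragment (200 µM) or vehicle was incubated for 3 h with triplicate HEK293T lysate samples of 495 µg, which were then treated with Biotin-Ahx-Ub-VS at 0.5 µM final for 1 h. Labelled DUBs were enriched on NeutrAvidin, digested with LysC and trypsin, and analysed by diaPASEF LC-MS/MS. Values are average log2 fragment/vehicle ratios from an unpaired t-test on global-median-normalised Spectronaut label-free quantities, using proteins with ≥2 unique peptides.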
# OTUD7B = target: T2, OTUD7B (UniProt Q6GQQ9)
# T2 sequence (whole entry): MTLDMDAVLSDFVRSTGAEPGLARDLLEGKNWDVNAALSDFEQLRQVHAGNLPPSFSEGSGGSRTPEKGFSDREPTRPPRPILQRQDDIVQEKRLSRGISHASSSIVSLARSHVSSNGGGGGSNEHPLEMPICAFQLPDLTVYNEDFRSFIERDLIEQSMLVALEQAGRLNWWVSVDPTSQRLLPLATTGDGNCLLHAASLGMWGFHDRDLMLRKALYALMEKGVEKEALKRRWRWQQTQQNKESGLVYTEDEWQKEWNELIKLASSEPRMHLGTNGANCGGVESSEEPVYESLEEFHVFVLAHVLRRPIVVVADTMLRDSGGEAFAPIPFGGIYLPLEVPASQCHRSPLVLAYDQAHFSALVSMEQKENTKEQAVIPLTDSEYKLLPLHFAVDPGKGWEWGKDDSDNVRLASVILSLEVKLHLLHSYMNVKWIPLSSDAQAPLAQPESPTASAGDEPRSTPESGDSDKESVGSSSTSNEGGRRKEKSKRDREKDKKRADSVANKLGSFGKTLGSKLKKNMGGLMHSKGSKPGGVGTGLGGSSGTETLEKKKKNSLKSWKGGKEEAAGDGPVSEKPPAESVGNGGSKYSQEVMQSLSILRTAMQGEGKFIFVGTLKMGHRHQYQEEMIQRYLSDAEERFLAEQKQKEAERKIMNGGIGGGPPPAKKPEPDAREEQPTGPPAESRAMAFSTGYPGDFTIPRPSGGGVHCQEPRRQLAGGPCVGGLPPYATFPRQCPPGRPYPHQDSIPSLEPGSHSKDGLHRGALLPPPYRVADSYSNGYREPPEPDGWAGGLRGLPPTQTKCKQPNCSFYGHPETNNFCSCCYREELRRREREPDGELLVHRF
# Procedure, shortened: as §1
# PRPF8 = PRPF8 (UniProt Q6P2Q9)
# Procedure, shortened: as §1
# PSMD7 = target: T3, PSMD7 (UniProt P51665)
# T3 sequence (whole entry): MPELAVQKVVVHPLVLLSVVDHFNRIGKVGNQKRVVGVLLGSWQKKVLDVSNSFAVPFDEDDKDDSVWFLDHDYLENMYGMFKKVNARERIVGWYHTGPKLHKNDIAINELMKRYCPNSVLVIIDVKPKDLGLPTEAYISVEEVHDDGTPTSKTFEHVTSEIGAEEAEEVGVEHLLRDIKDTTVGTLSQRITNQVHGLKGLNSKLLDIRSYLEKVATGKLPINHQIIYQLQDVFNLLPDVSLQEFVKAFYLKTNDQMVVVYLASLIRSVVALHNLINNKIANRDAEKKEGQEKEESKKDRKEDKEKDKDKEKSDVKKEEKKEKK
# Procedure, shortened: as §1
# UCHL1 = UCHL1 (UniProt P09936)
# Procedure, shortened: as §1
# UCHL3 = target: T4, UCHL3 (UniProt P15374)
# T4 sequence (whole entry): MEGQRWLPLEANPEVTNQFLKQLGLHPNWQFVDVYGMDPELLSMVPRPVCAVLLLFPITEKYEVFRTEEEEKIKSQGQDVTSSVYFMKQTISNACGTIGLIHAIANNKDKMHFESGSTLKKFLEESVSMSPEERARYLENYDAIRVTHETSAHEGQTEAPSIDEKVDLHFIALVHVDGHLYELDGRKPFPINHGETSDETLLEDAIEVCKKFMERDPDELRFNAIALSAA
# Procedure, shortened: as §1
# UCHL5 = target: T5, UCHL5 (UniProt Q9Y5K5)
# T5 sequence (whole entry): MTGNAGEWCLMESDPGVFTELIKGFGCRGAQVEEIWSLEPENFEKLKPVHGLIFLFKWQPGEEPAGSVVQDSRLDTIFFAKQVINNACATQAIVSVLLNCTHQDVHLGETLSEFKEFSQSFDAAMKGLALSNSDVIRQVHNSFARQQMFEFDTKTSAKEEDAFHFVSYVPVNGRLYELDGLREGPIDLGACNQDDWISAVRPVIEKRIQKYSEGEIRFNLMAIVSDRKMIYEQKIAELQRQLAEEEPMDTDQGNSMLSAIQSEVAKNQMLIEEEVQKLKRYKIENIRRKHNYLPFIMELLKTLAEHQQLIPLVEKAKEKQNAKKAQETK
# Procedure, shortened: as §1
# USP10 = USP10 (UniProt Q14694)
# Procedure, shortened: as §1
# USP15 = target: T6, USP15 (UniProt Q9Y4E8)
# T6 sequence (whole entry): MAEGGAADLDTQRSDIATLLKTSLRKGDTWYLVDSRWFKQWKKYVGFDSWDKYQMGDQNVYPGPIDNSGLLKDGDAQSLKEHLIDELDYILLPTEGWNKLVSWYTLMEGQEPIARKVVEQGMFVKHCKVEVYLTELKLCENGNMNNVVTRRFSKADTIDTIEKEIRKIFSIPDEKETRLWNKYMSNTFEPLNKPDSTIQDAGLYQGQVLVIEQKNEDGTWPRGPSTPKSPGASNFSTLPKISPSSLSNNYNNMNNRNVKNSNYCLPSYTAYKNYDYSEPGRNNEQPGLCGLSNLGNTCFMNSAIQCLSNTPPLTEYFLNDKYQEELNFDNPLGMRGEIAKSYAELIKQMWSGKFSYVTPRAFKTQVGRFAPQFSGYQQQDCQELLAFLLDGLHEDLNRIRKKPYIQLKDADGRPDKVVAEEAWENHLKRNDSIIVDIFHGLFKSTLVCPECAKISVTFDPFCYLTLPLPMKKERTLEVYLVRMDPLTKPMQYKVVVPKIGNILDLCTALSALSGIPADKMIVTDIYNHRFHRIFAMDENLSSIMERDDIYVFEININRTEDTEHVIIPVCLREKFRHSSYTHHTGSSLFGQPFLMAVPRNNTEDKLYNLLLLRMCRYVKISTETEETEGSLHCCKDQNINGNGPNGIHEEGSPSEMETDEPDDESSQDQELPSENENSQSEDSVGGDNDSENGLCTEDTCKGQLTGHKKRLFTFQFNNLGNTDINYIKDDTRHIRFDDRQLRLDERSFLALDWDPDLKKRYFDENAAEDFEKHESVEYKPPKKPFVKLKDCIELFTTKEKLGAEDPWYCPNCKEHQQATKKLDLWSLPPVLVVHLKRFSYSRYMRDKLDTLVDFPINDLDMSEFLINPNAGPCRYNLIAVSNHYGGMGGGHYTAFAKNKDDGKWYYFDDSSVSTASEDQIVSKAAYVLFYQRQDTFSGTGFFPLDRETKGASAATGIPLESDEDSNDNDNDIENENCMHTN
# Procedure, shortened: as §1
# USP16 = USP16 (UniProt Q9Y5T5)
# Procedure, shortened: as §1
# UCHL1, sequence (P09936 whole entry, looked up): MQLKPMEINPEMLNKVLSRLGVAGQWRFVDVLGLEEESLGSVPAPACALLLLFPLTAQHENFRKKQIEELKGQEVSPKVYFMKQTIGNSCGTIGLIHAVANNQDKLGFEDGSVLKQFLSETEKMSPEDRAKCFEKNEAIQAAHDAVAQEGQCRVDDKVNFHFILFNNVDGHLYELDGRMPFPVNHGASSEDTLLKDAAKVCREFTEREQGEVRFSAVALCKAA
# USP10, sequence (Q14694 whole entry): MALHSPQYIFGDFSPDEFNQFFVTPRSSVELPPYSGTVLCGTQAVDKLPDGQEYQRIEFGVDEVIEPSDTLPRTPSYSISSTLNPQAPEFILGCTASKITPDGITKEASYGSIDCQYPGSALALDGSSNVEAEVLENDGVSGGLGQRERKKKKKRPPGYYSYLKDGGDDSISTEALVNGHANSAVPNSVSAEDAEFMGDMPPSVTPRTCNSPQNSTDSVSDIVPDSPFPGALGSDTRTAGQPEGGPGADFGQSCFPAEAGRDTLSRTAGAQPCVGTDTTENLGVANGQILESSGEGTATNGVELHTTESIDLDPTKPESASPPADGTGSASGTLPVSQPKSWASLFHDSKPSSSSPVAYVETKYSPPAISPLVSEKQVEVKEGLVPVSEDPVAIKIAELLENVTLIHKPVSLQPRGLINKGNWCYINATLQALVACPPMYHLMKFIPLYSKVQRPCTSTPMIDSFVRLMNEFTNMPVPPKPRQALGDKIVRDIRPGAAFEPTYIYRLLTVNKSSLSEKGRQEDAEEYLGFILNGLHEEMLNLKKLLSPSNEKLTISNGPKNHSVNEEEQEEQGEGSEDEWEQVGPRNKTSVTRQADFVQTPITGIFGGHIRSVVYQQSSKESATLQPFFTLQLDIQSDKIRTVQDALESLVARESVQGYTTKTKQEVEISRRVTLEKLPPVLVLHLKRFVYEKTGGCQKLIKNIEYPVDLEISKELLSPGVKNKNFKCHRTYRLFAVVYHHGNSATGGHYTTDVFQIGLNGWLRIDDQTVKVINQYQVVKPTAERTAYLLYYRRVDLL
# USP16, sequence (Q9Y5T5 whole entry, looked up): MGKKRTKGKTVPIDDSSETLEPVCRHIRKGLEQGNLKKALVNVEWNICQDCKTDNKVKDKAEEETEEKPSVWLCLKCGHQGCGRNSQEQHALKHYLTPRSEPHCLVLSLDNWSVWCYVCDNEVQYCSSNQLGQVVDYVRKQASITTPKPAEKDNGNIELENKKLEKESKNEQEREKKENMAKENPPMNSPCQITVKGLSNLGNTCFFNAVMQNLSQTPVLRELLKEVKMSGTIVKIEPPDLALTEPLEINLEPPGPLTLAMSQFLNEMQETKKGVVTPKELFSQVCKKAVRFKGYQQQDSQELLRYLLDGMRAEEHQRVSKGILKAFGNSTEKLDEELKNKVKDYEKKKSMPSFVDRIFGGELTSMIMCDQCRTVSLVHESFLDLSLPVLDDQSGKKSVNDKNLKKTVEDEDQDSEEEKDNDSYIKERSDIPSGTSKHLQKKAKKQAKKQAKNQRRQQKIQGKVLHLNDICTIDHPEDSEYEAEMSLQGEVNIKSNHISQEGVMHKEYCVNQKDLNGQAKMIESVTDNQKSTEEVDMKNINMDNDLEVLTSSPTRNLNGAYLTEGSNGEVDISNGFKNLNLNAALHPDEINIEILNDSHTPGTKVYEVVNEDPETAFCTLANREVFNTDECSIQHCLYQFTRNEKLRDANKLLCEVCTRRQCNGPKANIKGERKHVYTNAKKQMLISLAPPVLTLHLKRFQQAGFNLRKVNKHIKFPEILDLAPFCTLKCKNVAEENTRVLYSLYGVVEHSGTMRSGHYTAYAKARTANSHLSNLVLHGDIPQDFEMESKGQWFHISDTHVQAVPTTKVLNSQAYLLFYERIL
smiles,measurement,setting,value
O=C(CCl)N(C1=CCCCC1)C1CC1,log2 ratio of Biotin-Ahx-Ub-VS probe labelling,OTUD6B,-0.00924
same,log2 ratio of Biotin-Ahx-Ub-VS probe labelling,OTUD7B,-0.39
same,log2 ratio of Biotin-Ahx-Ub-VS probe labelling,PRPF8,0.215
same,log2 ratio of Biotin-Ahx-Ub-VS probe labelling,PSMD7,0.0445
same,log2 ratio of Biotin-Ahx-Ub-VS probe labelling,UCHL1,-1.24 (active)
same,log2 ratio of Biotin-Ahx-Ub-VS probe labelling,UCHL3,0.218
same,log2 ratio of Biotin-Ahx-Ub-VS probe labelling,UCHL5,-0.186
same,log2 ratio of Biotin-Ahx-Ub-VS probe labelling,USP10,-0.112
same,log2 ratio of Biotin-Ahx-Ub-VS probe labelling,USP15,-0.209
same,log2 ratio of Biotin-Ahx-Ub-VS probe labelling,USP16,-0.193
